From PubChem BioAssay AID1159580 (chemical genetic matrix, 2015)
About 2,000 (36%) of roughly 5,500 compounds were called active. Not shown: some 18% with an inconclusive outcome. No stated cut-off is given here; in the data, active means normalized growth mostly below about 0.91 (no sharp cut-off); inconclusive means no clear call, values can overlap the other calls; inactive means mostly above about 0.92. Some of the results follow.

Test: chemical genetic growth profiling, strain panel (AID 1159580);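 further: tested at 20 µM; growth read once vehicle control cultures reached saturation at 30 °C; 1 = growth at the plate median or of vehicle wells; lower values mean less growth of the strain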
Details: S. cerevisiae deletion strains, growth OD

Measured: normalized growth

COC(=O)c1cc(I)c(OC(C)=O)c(I)c1
active: locus YLR113W, strain HOG1, active compounds read low 0.745
inactive: locus YAR019C, strain CDC15, active compounds read low 0.952 | locus YBL105C, strain PKC1, active compounds read low 0.958 | locus YBR135W, strain CKS1, active compounds read low 0.944 | locus YBR136W, strain MEC1, active compounds read low 0.958 | locus YBR160W, strain CDC28, active compounds read low 0.959 | locus YDL017W, strain CDC7, active compounds read low 0.961 | locus YDL028C, strain MPS1, active compounds read low 0.961 | locus YDL101C, strain DUN1, active compounds read low 0.935 | locus YDL108W, strain KIN28, active compounds read low 0.955 | locus YDL132W, strain cdc53, active compounds read low 0.939 | locus YDL214C, strain PRR2, active compounds read low 0.929 | locus YDR052C, strain DBF4, active compounds read low 0.967 | locus YDR054C, strain cdc34, active compounds read low 0.939 | locus YDR226W, strain ADK1, active compounds read low 0.951 | locus YDR477W, strain SNF1, active compounds read low 0.955 | locus YER123W, strain YCK3, active compounds read low 0.905 | locus YER133W, strain GLC7, active compounds read low 0.945 | locus YFL009W, strain cdc4, active compounds read low 0.952 | locus YFL029C, strain CAK1, active compounds read low 0.947 | locus YFR003C, strain YPI1, active compounds read low 0.956 | locus YFR019W, strain FAB1, active compounds read low 0.94 | locus YFR028C, strain CDC14, active compounds read low 0.95 | locus YGR040W, strain KSS1, active compounds read low 0.953 | locus YGR052W, strain FMP48, active compounds read low 0.967 | locus YGR092W, strain DBF2, active compounds read low 0.9 | locus YHR030C, strain SLT2, active compounds read low 0.916 | locus YHR079C, strain IRE1, active compounds read low 0.973 | locus YHR082C, strain KSP1, active compounds read low 0.98 | locus YHR205W, strain SCH9, active compounds read low 0.864 | locus YIL147C, strain SLN1, active compounds read low 0.966 | locus YJL095W, strain BCK1, active compounds read low 0.934 | locus YJL128C, strain PBS2, active compounds read low 0.856 | locus YJL157C, strain FAR1, active compounds read low 0.945 | locus YJR016C, strain ILV3, active compounds read low 0.959 | locus YJR066W, strain TOR1 (second series), active compounds read low 0.943 | locus YJR066W, strain TOR1, active compounds read low 1.01 | locus YKL048C, strain ELM1, active compounds read low 0.913 | locus YKL067W, strain YNK1, active compounds read low 0.91 | locus YKL101W, strain HSL1, active compounds read low 0.902 | locus YKL193C, strain SDS22, active compounds read low 0.942 | locus YKL203C, strain TOR2, active compounds read low 1.02 | locus YLR133W, strain CKI1, active compounds read low 0.949 | locus YLR403W, strain SFP1, active compounds read low 0.935 | locus YML070W, strain DAK1, active compounds read low 0.897 | locus YMR001C, strain CDC5, active compounds read low 0.947 | locus YMR205C, strain PFK2 (second series), active compounds read low 0.925 | locus YMR277W, strain FCP1, active compounds read low 0.948 | locus YNL006W, strain LST8, active compounds read low 0.951 | locus YNL020C, strain ARK1, active compounds read low 0.939 | locus YNL161W, strain CBK1, active compounds read low 0.961 | locus YNL183C, strain NPR1, active compounds read low 0.958 | locus YNL207W, strain RIO2, active compounds read low 0.957 | locus YNL222W, strain SSU72, active compounds read low 0.94 | locus YNL307C, strain MCK1 (second series), active compounds read low 0.918 | locus YOL078W, strain AVO1, active compounds read low 0.952 | locus YOL136C, strain PFK27, active compounds read low 0.926 | locus YOR061W, strain CKA2, active compounds read low 0.937 | locus YOR119C, strain RIO1, active compounds read low 0.991 | locus YOR231W, strain MKK1, active compounds read low 0.942 | locus YOR329C, strain SCD5, active compounds read low 0.963 | locus YPL031C, strain PHO85, active compounds read low 0.949 | locus YPL153C, strain RAD53, active compounds read low 0.936 | locus YPL204W, strain HRR25, active compounds read low 0.946 | locus YPL209C, strain IPL1, active compounds read low 0.95 | locus YPL256C, strain CLN2, active compounds read low 0.898 | locus YPR025C, strain CCL1, active compounds read low 0.953 | locus YPR106W, strain ISR1, active compounds read low 0.92 | locus YPR111W, strain DBF20, active compounds read low 0.926 | strain NNK1, active compounds read low 0.921 | strain TSCII, active compounds read low 0.948
